A short description of test [1]: antimalarial activity against Dd2 strain (AID 2302;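 active = growth inhibition above 50% at the single 2 µM test dose, taken to imply half-maximal potency below 2 µM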;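 also: 0% = DMSO untreated growth and 100% = chloroquine plus artemisinin killed control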). The conditions noted are these: P. falciparum Dd2 in RBCs, LDH growth readout, 72 h; at 2 µM; stronger effect = higher value.
The nature of test [2]: human hepatoma cell viability loss – ATP luminescence, cytotoxicity control for P. falciparum antimalarial project, primary screen (AID 2303;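 active = inhibition above 50%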;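 also: 0% = DMSO wells and 100% = digitonin-killed cells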). The note with it: HepG2 viability, 24-48 h, at 10 µM, stronger effect = higher value.
The target of test [3] is L-lactate dehydrogenase (Plasmodium falciparum (isolate CDC / Honduras)) (UniProt Q27743). Put plainly: PfLDH activity inhibition – cell lysate, 3D7 strain, counter-screen for P. falciparum growth inhibition project (AID 2304).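 Also: 0% = vehicle and 100% = reference inhibitor.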 The conditions noted are these: P. falciparum 3D7 crude extract, LDH APAD/NBT absorbance; at 2 µM; stronger effect = higher value.
Sequence of L-lactate dehydrogenase (Plasmodium falciparum (isolate CDC / Honduras)) (Q27743 whole entry, looked up): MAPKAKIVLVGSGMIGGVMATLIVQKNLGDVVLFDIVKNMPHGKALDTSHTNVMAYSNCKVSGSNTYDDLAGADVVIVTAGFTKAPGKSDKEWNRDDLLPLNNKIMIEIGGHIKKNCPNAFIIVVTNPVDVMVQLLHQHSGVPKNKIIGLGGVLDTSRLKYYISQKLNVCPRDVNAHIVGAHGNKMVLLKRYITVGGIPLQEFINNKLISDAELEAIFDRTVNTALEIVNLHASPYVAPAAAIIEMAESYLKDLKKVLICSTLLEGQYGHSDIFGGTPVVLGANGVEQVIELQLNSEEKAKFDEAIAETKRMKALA
Test [4] is described as follows: inhibition of 3D7 malaria parasite growth – strain 3D7 (AID 2306).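 Also: 0% = DMSO wells and 100% = chloroquine plus artemisinin control wells.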 The conditions noted are these: P. falciparum 3D7 erythrocytic growth, LDH absorbance, 72 h; at 2 µM; stronger effect = higher value.
In test [5] the target is Calcium-dependent protein kinase 1 (Plasmodium falciparum (isolate 3D7)) (UniProt P62344). Briefly: PfCDPK1 kinase inhibitors, biochemical, TCAMS library (AID 1159585; cut-off not given, nearly all actives have IC50 up to about 0.98 µM;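 also: inhibitors leave more ATP so luminescence rises with inhibition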). The note with it: recombinant PfCDPK1, Kinase-Glo ATP depletion luminescence.
Sequence of Calcium-dependent protein kinase 1 (Plasmodium falciparum (isolate 3D7)) (P62344 whole entry, looked up): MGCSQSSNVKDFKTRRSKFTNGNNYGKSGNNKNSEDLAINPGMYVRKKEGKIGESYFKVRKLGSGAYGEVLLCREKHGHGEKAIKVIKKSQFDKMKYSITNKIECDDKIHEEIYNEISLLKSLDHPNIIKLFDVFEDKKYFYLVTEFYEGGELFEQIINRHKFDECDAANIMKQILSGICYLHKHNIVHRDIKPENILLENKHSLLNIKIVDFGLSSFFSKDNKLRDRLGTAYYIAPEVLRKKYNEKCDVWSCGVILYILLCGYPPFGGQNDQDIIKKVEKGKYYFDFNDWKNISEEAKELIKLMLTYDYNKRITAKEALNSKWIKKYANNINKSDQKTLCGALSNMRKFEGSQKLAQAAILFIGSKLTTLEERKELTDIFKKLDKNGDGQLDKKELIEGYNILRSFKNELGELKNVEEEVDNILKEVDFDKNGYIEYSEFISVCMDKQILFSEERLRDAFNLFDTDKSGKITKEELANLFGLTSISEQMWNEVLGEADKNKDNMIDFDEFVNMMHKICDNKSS
Test [6] deals with Plasmodium falciparum protein kinase 6 (PK6, PF3D7_1337100) (UniProt Q8IDW1). Briefly: PfPK6 kinase inhibitors, biochemical, TCAMS library (AID 1159586). The note with it: recombinant PfPK6, Kinase-Glo ATP depletion luminescence.
Sequence of Plasmodium falciparum protein kinase 6 (PK6, PF3D7_1337100) (Q8IDW1 1-305): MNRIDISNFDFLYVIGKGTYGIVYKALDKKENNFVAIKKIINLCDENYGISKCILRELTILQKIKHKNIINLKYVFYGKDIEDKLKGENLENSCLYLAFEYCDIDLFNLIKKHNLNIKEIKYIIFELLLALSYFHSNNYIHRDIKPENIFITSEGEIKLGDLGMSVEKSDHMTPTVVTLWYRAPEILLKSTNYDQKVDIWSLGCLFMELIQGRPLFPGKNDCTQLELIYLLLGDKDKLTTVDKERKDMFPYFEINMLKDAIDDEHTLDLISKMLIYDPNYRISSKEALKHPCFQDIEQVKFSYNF
Test [7] addresses Protein kinase 7 (PK7), Plasmodium falciparum 3D7 (PF3D7_0213400) (UniProt Q7YTF7). Put plainly: inhibition of Plasmodium PK7 catalytic activity – biochemical, TCAMS antimalarial set, Kinase-Glo luminescence (AID 1159587). The conditions noted are these: recombinant PfPK7, Kinase-Glo ATP depletion luminescence. (In general: In Kinase-Glo more light means more ATP remaining.)
Test [8] has as its target Calcium-dependent protein kinase 4 (Plasmodium falciparum (isolate 3D7)) (UniProt Q8IBS5). Put plainly: PfCDPK4 kinase inhibitors, biochemical, TCAMS library (AID 1159588; cut-off not given, nearly all actives have IC50 up to about 0.91 µM). The note with it: recombinant PfCDPK4, Kinase-Glo ATP depletion luminescence.

Each structure is given as a SMILES string. Where “and” joins values, the source holds several entries; their conditions need not be identical. Equal values may be shown once. A number with no mark means an inactive call. For some assays here: Results with a measured potency or affinity are listed apart. Calls of active or inactive are those of the source. Unless noted, no rule for the calls is given here.

Sequence of Protein kinase 7 (PK7), Plasmodium falciparum 3D7 (PF3D7_0213400) (Q7YTF7 1-343): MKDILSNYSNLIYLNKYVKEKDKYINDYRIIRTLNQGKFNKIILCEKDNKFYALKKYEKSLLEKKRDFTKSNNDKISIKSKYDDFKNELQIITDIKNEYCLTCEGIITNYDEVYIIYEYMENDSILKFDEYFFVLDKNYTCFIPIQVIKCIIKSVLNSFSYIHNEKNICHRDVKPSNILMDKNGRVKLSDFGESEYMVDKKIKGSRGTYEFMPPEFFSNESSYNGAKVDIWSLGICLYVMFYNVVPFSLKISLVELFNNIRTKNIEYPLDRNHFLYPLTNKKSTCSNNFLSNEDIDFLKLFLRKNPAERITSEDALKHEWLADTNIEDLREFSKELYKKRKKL
Sequence of Calcium-dependent protein kinase 4 (Plasmodium falciparum (isolate 3D7)) (Q8IBS5 whole entry, looked up): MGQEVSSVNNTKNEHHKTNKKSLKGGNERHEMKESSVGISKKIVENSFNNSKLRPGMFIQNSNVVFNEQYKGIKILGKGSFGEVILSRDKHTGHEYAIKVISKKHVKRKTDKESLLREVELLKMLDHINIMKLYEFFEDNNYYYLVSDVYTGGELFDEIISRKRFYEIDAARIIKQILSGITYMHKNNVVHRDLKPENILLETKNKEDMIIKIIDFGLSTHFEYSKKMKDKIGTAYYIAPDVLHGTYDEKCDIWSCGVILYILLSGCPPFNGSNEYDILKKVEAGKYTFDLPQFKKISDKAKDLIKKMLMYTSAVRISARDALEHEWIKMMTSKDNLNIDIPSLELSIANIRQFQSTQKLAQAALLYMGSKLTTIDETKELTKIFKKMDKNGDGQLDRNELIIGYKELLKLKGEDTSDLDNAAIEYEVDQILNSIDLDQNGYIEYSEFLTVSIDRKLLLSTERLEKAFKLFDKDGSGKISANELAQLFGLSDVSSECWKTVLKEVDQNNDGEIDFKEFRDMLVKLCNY

Broadly, the inhibition is the relative decrease from the control value, in per cent. Turning to `COCC(=O)N(Cc1ccccc1-c1cccc(CNCCc2ccccc2)c1)C1CCN(Cc2ccccc2)CC1`, the growth inhibition in test [1] is 36%; in test [4], 93% (active). Besides, the inhibition is 21% in test [2] and 3% in test [3]. The outcome in test [5], in test [6], in test [7] and in test [8] was inactive.
On to `CN(c1cc(NC(=O)c2cccs2)ccn1)C1CCN(Cc2cccc(C#N)c2)CC1`, for which the growth inhibition in test [1] is 69% (active); in test [4], 90% (active). In addition, the inhibition in test [2] was 59% (active); in test [3] it was 4%. The outcome in test [5], in test [6], in test [7] and in test [8] was inactive.
As for `CC[C@H]1CN2CC[C@H]1C[C@H]2[C@H](O)c1ccnc2ccc(O)cc12`, the values for the growth inhibition in test [1] and in test [4] were 2% and 99% (active), respectively. In addition, the figures for the inhibition in test [2] and in test [3] were 11% and -3%, respectively. The outcome in test [5], in test [6], in test [7] and in test [8] was inactive.
Consider `Oc1ccc(CN2CCN(CCOC(c3ccc(F)cc3)c3ccc(F)cc3)CC2)cc1Cl`, for which the growth inhibition in test [1] is 87% (active); in test [4] it was 96% (active). Moreover, the figures for the inhibition in test [2] and in test [3] were 19% and -4%, respectively. In addition, the result in test [5], in test [6], in test [7] and in test [8] was inactive.
Turning to `O=C(C=Cc1ccc(Br)cc1)NC1CCC(CN2CCC(c3c[nH]c4ccccc34)CC2)CC1` (configuration not stated), the growth inhibition in test [1] is 98% (active); in test [4], 101% (active). In addition, the figures for the inhibition in test [2] and in test [3] were 71% (active) and -3%, respectively. The outcome in test [5], in test [6], in test [7] and in test [8] was inactive.
For the compound `O=C(/C=C/c1ccc(Cl)c(Cl)c1)N(Cc1ccccc1)C1CCC(CN2CCC(c3c[nH]c4ccccc34)CC2)CC1` (configuration not stated), the figures for the growth inhibition in test [1] and in test [4] were 59% (active) and 101% (active), respectively. In addition, the values for the inhibition in test [2] and in test [3] were 37% and -6%, respectively. Also, the result in test [5], in test [6], in test [7] and in test [8] was inactive.
As to `COc1cccc(C(=O)C2CC2CN2CC=C(c3c(C)[nH]c4ccccc34)CC2)c1` (configuration not stated), the growth inhibition is 87% (active) in test [1] and 92% (active) in test [4]. In addition, the figures for the inhibition in test [2] and in test [3] were 13% and -8%, respectively. Also, the result in test [5], in test [6], in test [7] and in test [8] was inactive.
For the compound `CC(=O)N(Cc1cccc(-c2ccc(CNCCc3ccccc3)cc2)c1)C1CCN(Cc2ccccc2)CC1`, the growth inhibition in test [1] was 50% (active); in test [4], 99% (active). The inhibition in test [2] was 32%; in test [3] it was -5%. Further, the result in test [5], in test [6], in test [7] and in test [8] was inactive.
For the compound `COc1ccc(CC(C)NCC(O)c2ccc(Cl)c(Cl)c2)cc1` (configuration not stated), the growth inhibition in test [1] was 96% (active); in test [4], 98% (active). Besides, the inhibition in test [2] is 0%; in test [3], 6%. In addition, the result in test [5], in test [6], in test [7] and in test [8] was inactive.
Consider `COc1cc2c(c(OC)c1OC)C[C@H]1c3c(cc4c(c3-2)OCO4)CCN1C`, for which the figures for the growth inhibition in test [1] and in test [4] were 30% and 84% (active), respectively. Moreover, the inhibition was 7% in test [2] and -1% in test [3]. For the same compound, the outcome in test [5], in test [6], in test [7] and in test [8] was inactive.
`Cc1ccc(CC(C)(C)NCC(O)c2cccc(C(F)(F)F)c2)cc1` (configuration not stated): the growth inhibition in test [1] was 92% (active); in test [4], 97% (active). The inhibition is 19% in test [2] and 2% in test [3]. Moreover, the outcome in test [5], in test [6], in test [7] and in test [8] was inactive.
Regarding `CCCCCCc1cc(O)c2c3c(c(=O)oc2c1)CCN(C)C3`, the values for the growth inhibition in test [1] and in test [4] were 66% (active) and 99% (active), respectively. Further, the inhibition in test [2] is -6%; in test [3] it was 4%. The result in test [5], in test [6], in test [7] and in test [8] was inactive.
As for `Cc1ccc(CC(C)NCC(O)c2cccc(C(F)(F)F)c2)cc1F` (configuration not stated), the growth inhibition in test [1] is 91% (active); in test [4], 97% (active). The inhibition in test [2] was 15%; in test [3], 3%. The result in test [5], in test [6], in test [7] and in test [8] was inactive.
For the compound `c1ccc2c(NCCCCCCCCCNc3c4ccccc4nc4ccccc34)c3ccccc3nc2c1`, the results for the growth inhibition in test [1] and in test [4] were 95% (active) and 100% (active), respectively. Also, the inhibition is 99% (active) in test [2] and -6% in test [3]. Also, the outcome in test [5], in test [6], in test [7] and in test [8] was inactive.
For the compound `O=C(/C=C/c1ccc(Cl)c(Cl)c1)N1CCC(CN2CCC(c3c[nH]c4ccc(NS(=O)(=O)c5cccs5)cc34)CC2)CC1`, the growth inhibition in test [1] and in test [4] was 100% (active) each time. Moreover, the values for the inhibition in test [2] and in test [3] were 17% and -7%, respectively. Moreover, the result in test [5], in test [6], in test [7] and in test [8] was inactive.
For `O=C(/C=C/c1cccc(Cl)c1)NC1CCC(CN2CCC(c3c[nH]c4ccccc34)CC2)CC1` (configuration not stated), the growth inhibition was 55% (active) and 82% (active) in test [1]; 100% (active) and 101% (active) in test [4]. Also, the inhibition is 35% and 42% in test [2]; 0% in test [3]. The result in test [5], in test [6], in test [7] and in test [8] was inactive.
`COCCNCc1ccc(-c2cccc(CN(C(=O)CCC3CCCC3)C3CCN(Cc4ccccc4)CC3)c2)cc1`: the growth inhibition in test [1] is 86% (active); in test [4] it was 91% (active). In addition, the inhibition in test [2] was 50% (active); in test [3], -2%. Besides, the outcome in test [5], in test [6], in test [7] and in test [8] was inactive.
In the case of `CC[C@H]1CN2CC[C@@H]1C[C@H]2[C@H](O)c1cc(N2CCC(C(N)=O)CC2)nc2ccc(OC)cc12`, the growth inhibition in test [1] was 9%; in test [4], 99% (active). For the same compound, the inhibition in test [2] is 17%; in test [3], -5%. Also, the result in test [5], in test [6], in test [7] and in test [8] was inactive.
Consider `CCC1=C[C@@H]2CN(C1)Cc1c([nH]c3ccccc13)[C@@](C(=O)OC)(c1cc3c(cc1OC)N(C)[C@H]1[C@@](O)(C(=O)OC)[C@H](O)[C@]4(CC)C=CCN5CC[C@]31[C@@H]54)C2`, for which the growth inhibition is 99% (active) in test [1] and 98% (active) in test [4]. The inhibition in test [3] was -1%. Moreover, the outcome in test [5], in test [6], in test [7] and in test [8] was inactive.
Consider `COc1cccc(C2(NC[C@@H](O)[C@H](Cc3ccccc3)NC(=O)c3ccccc3)CCCCC2)c1`, for which the growth inhibition is 67% (active) in test [1] and 97% (active) in test [4]. The inhibition is 14% in test [2] and -2% in test [3]. Moreover, the outcome in test [5], in test [6], in test [7] and in test [8] was inactive.
Regarding `CC[C@H]1CN2CC[C@H]1C[C@H]2C(O)c1cc(OC)nc2ccccc12` (some centres not stated), the growth inhibition in test [1] is 98% (active); in test [4], 100% (active). The inhibition in test [2] is -2%; in test [3], -1%. The outcome in test [5], in test [6], in test [7] and in test [8] was inactive.
